Test results from PubChem BioAssay AID485350 (ICCB-Longwood Screening Facility, Harvard Medical School, 2010).
In all, about 84,000 compounds went through this assay and about 95 (0.1%) were called active. Cut-off read from the data, not from the text of the source: active = inhibition above about 25% (passing the limit was not always enough); inactive = the rest. Only a selection was taken, and actives are over-represented in it overall.

Each compound was assayed on BasE (2,3-dihydroxybenzoate-AMP ligase), Acinetobacter baumannii ATCC 17978 (assay: BasE siderophore enzyme inhibitors, primary screen, biochemical, Acinetobacter baumannii ATCC 17978, fluorescence polarization (AID 485350;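 note: 0% = negative plate control signal and 100% = positive plate control signal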)). Conditions: purified BasE, fluorescence polarization binding displacement; hits give high values; concentration not given here.

inhibition, inactive:
CC(Sc1nnc(N)s1)C(=O)NCCC1=CCCCC1 (stereo not drawn) 2.13%
CC1CN(C(=O)CSc2nc3scc(-c4ccccc4)c3c(=O)n2N)CC(C)O1 (stereo not drawn) 1.03%
O=C(NCCSc1ncc(-c2ccccc2)[nH]1)c1ccco1 -0.84%
O=C(CSc1nc2cc3c(cc2c(=O)n1Cc1ccc2c(c1)OCO2)OCO3)NCCc1ccccc1 0.07%
NNC(=O)c1ccc(COc2ccccc2)o1 -1.29%
O=C(O)c1cccnc1SCc1cc(=O)n2cc(Br)ccc2n1 1.25%
CCN=c1sc(C(=O)Nc2ccccc2)c(C)n1CC -0.02%
Cc1nn2cnnc2c(C)c1CCC(=O)NCCCc1ccccc1 -4.03%
FC(F)Oc1ccc(-c2csc(=Nc3cccnc3)n2C2CC2)cc1 3.62%
COC(=O)C1=CN(C(C)C)C=C(C(=O)OC)C1c1cccs1 -11.7%
CC1CN(C(=O)COC(=O)c2cccc3ccccc23)CC(C)O1 (stereo not drawn) 1.48%
O=C(Cn1c(=O)oc2ccccc21)NCc1ccccc1 -2.65%
CCc1c(C)c(C#N)c2nc3ccccc3n2c1N1CCN(Cc2cc(Cl)ccc2OC)CC1 0.68%
CCOC(=O)c1c(C)oc2ncnc(N(C)Cc3ccccc3)c12 1.14%
Cc1cccc(C(=O)NCC(=O)NN)c1 0.12%
COc1ccc(-c2noc(C3CCN(C(=O)OC(C)(C)C)CC3)c2C(=O)O)cc1 1.39%
Cc1cc(-c2nn(C)c(=O)c3ccccc23)cc(C)c1OC(=O)Nc1ccc(Cl)cc1 1.43%
Cc1cc(C(=O)OCc2cc(=O)oc3cc4c(cc23)CCC4)c(C)o1 -0.6%
CCNC(=O)c1ccc(OCc2c(C)noc2C)c(OC)c1 -0.55%
C/C(=N\NC(=O)NC1CCCCC1)c1ccc(OC(F)F)cc1OC(F)F 1.32%
CN(CC(=O)Nc1ccccc1Cl)Cn1nc(-c2ccco2)oc1=S 1.44%
NC(=O)CSc1nnc(SCCOc2ccccc2)s1 0.35%
O=C(CCC1CC(=O)OC1c1ccccc1)Nc1nccs1 (stereo not drawn) 0.54%
C=CCN1C(=O)S/C(=C\c2ccc(OCC(=O)OC)cc2)C1=O 0.73%
COC(=O)CCC1(C(=O)O)CCOC(C)(C)C1 (stereo not drawn) 0.97%
O=C(Nc1ccccc1)Nc1ccc(Cl)c(Cl)c1 2.62%
COC(=O)Cc1c(C)n[nH]c1C 1.01%
CCCCNc1ncc2c(n1)c(=O)c(C#N)c1[nH]c3ccccc3c(=O)n12 -8.32%
Cc1cc(C(=O)OCC(=O)c2cc(C)n(-c3ccc(Cl)cc3)c2C)no1 1.57%
Cc1ccccc1Nc1nc(N)nc(Cn2cc(Br)ccc2=O)n1 2.02%
CCOC(=O)Cn1c(=O)c(=O)n(C)c2c1c(C)nn2-c1ccccc1 -0.65%
COC(=O)C(NC(=O)c1ccc(Cl)cc1)C(F)(F)F (stereo not drawn) 7.11%
CC(=O)NCCC(=O)Nc1nccs1 -1.55%
CCOC(=O)CSc1ncnc2sc3c(c12)CCC3 -0.59%
CCOc1cc(C(=O)CCC(=O)O)ccc1O 0.21%
CCOC(=O)c1sc(=NC(C)=O)n(C)c1C -1.69%
Cc1ccc(S(=O)(=O)N(C)CC(=O)O)cc1 0.19%
C=CCn1c(COc2ccccc2F)nnc1SC(C)C(=O)NC(N)=O (stereo not drawn) 0.29%
CCN(C(=O)COc1ccc(Cl)cc1C)c1ccccc1 0.83%
O=C(CSc1cccc[n+]1[O-])c1cc2c3c(c1)CC(=O)N3CCC2 1.79%
CCC(CC)=NNC(=O)c1cc(-c2ccccc2)n[nH]1 0.72%
COc1ccc(S(=O)(=O)N(C)CC(=O)N2CCCC2)cc1 -1.85%
CCN(CC)CC(O)Cn1c(=O)n(CC(O)CN(CC)CC)c(=O)n(CC(O)CN(CC)CC)c1=O (stereo not drawn) -0.02%
Cc1noc(/C=C/N2CCOCC2)c1S(=O)(=O)N(C)CCc1ccc(Cl)cc1 3.54%
CCOC(=O)C1=C(CN2CCn3cccc3C2C)NC(=O)NC1c1ccc(Cl)cc1 (stereo not drawn) -0.37%
C=CCN(S(=O)(=O)c1ccc(Cl)cc1)S(=O)(=O)c1ccccc1OC 5.47%
C/C(=N/NC(=O)CCc1ccccc1)C1CC1 2.92%
COc1ccc(-n2c(-c3ccc(Cl)cc3)cnc2SCc2nccn2C)cc1 -1.16%
Nn1c(SCC2CCCCO2)nnc1-c1ccncc1 (stereo not drawn) 1.26%
Cc1cc(C)n(C(=O)N2c3ccccc3Sc3ccccc32)n1 2.13%
CC(C)CN(CC(C)C)C(=O)C1CCN(S(=O)(=O)c2cccc3nsnc23)CC1 -0.22%
N#CCSc1[nH]c(=O)c(-c2nc(-c3ccccc3)cs2)cc1C#N 1.84%
OC(CN1CCCCC1)CN1c2ccccc2Sc2ccccc21 (stereo not drawn) -0.28%
CCOc1ccc(-n2cc(C(=O)N3CCN(c4ccccc4OC)CC3)c3cc(OC)c(OC)cc3c2=O)cc1 0.29%
CCn1cnc2c(=O)oc3ccc(S(=O)(=O)N4CCN(c5cc(Cl)ccc5C)CC4)cc3c21 2.98%
CCC(CO)n1c(SCC(=O)Nc2ccc(C)c(C)c2)nc2cc(OC)c(OC)cc2c1=O (stereo not drawn) 1.28%
COc1ccc(CC(=O)N/N=C2/CC(=O)CC(C)(C)C2)cc1 -0.19%
COc1cccc(-c2noc(COC(=O)c3ccccc3-c3ccccc3C#N)n2)c1 1.11%
CCc1c(C)nc2n(c1=O)C(CS(=O)(=O)c1ccc3ccccc3c1)CS2 (stereo not drawn) 2.08%
Cc1cc2nc(N(C)C)c3ccccc3n2n1 2.28%
O=C(N/N=C/c1cccnc1)c1ccc(CN2CCOCC2)cc1 1.66%
Cc1ccc2cc(C#N)c(NCCNC(=O)Nc3ccccc3C)nc2c1 4.18%
Cc1nc(SCC(=O)NC(C)(C#N)C2CC2)c2c(C)c(C)sc2n1 (stereo not drawn) -0.09%
